# Measurements reported in PubChem BioAssay AID827 (SRMLSC, 2007).
# About 1,700 (1.2%) of roughly 140,000 compounds were called active. The sample holds actives, similar compounds and a random draw of the others, so the mix is not that of the screen. Unmarked numbers belong to inactive results.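 The calls were made as follows: active = viability at or below a set limit, 4 SD under the median of all tested compounds (cut at about 3.7% in these data); inactive = the rest.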
# Assay: growth suppression of PTEN-null HCT116, primary screen, cell-based, CellTiter-Glo (AID 827);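 also: PTEN knockout HCT116 line with beta catenin targeted HCT116 as companion control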
# Details: 60 h, at 10 µM, stronger effect = lower value
row,SMILES,viability
1,COc1ccccc1NC(=O)CCCc1c[nH]c2ccccc12,92.8%
2,Cc1ccc(OCc2nnc(SC3CCc4ccccc4C3=O)n2C)cc1 (stereo unspecified),85.3%
3,c1ccc2[nH]c(NCCN3CCOCC3)nc2c1,103%
4,CCOc1ccccc1C1CC(c2cccc(NS(C)(=O)=O)c2)=NN1C(=O)c1ccccc1 (stereo unspecified),84.5%
5,N#C/C(C(=O)N1CCOCC1)=C1/SC(Cc2ccc(F)cc2)C(=O)N1c1ccccc1 (stereo unspecified),89.2%
6,CCN(CC)c1ccc(S(=O)(=O)N2CCOCC2)cc1NC(=O)CSc1cccc[n+]1[O-],93.9%
7,COc1ccccc1N1N=C(c2cccs2)CC1c1ccccc1 (stereo unspecified),65%
8,CCCCc1nc(NCc2ccccc2)c(C#N)c2c1CCCC2,82.1%
9,O=C(c1cccs1)N1CCN(Cc2ccc3c(c2)OCO3)CC1,94.4%
10,CCCSc1nc2[nH]ncc2c(=O)[nH]1,90.6%
11,CC1(C)C2CC=C(/C=N/NC(=O)c3ccc(Cl)cc3)C1C2 (stereo unspecified),90.5%
12,O=C(Nc1cccc2ccccc12)c1onc2c1CCCC2,0.29% (active)
13,Cc1nn(Cc2ccccc2)c(C)c1C(=O)NCCN1C(=O)S/C(=C\c2ccc(F)cc2)C1=O,97.4%
14,CCCCCNC(=O)c1cccnc1SCC(=O)Nc1ccccc1OC,91.1%
15,Cc1cccc2cc(CN(Cc3cccs3)C(=S)NCc3ccco3)c(=O)[nH]c12,72.6%
16,CCO/N=C(/C)c1c(O)cc(-c2ccccc2)n(-c2ccccc2)c1=O,103%
17,CCc1ccc(-c2nn(-c3ccccc3)cc2CSC(=N)N)cc1,1.62% (active)
18,O=C1/C(=C\c2cccnc2)CN(Cc2ccccc2)C/C1=C\c1cccnc1,1.06% (active)
19,O=C(O)C1CC(=O)N(Cc2cccnc2)C1 (stereo unspecified),100%
20,O=C(/C=C/c1ccc(Cl)cc1Cl)NCc1ccco1,96.5%
21,Nc1nc(NCCCN2CCOCC2)nc(Nc2ccccc2)c1[N+](=O)[O-],63.9%
22,O=C(NCCc1ccccn1)c1cc(-c2ccc(Cl)cc2)nc2ccccc12,98.1%
23,COc1ccc(NC(=O)c2nc(-n3nc(C)cc3C)ccc2Cl)cc1Cl,72.5%

row,SMILES,viability
1,COc1ccc(NC(=O)/C(Cl)=C(/Cl)S(=O)Cc2ccc(C)cc2)cn1 (stereo unspecified),0.92% (active)
2,Cc1cc(C)c2nc3nc(C)cc(C)c3c(N)c2c1,2.26% (active)
3,CC(=O)c1ccc(NC(=S)NC(=O)CC(C)C)cc1,98.8%
4,CCCN=C1NC(=O)C(CC(=O)NCCc2ccc(OC)c(OC)c2)S1 (stereo unspecified),96.5%
5,CCn1c(=O)cc(SCC(=O)NCCC2=CCCCC2)c2ccccc21,91.3%
6,CSCCC(NC(=O)COc1ccccc1)C(=O)Nc1ccc(C)cc1 (stereo unspecified),96.1%
7,O=C(Nc1ccc2ccccc2c1)/C(=C\c1ccc2c(c1)OCO2)NC(=O)c1ccco1,95.8%
8,Cc1ccc2sc(NNC(=O)c3ccc4c(c3)OCCO4)nc2c1C,68.3%
9,O=C(Nc1cc(C(F)(F)F)ccc1Cl)C(=O)N1CCCCC1,91.1%
10,O=C(NNc1ccccc1Cl)C(O)(c1cccc(C(F)(F)F)c1)c1cccc(C(F)(F)F)c1,1.89% (active)
11,CC(=O)NC(C)c1nc2ccccc2n1Cc1ccccc1F (stereo unspecified),102%
12,CCCc1cc(=O)[nH]c(SCC(=O)N2CCN(S(=O)(=O)c3ccc(C)cc3C)CC2)n1,93%
13,Cc1nc(CC(=O)NNS(=O)(=O)c2ccc(F)c(Cl)c2)cs1,95.8%
14,O=C(NCc1ccc2c(c1)OCO2)c1ccc2c(c1)C(=O)N(CC1CCCO1)C2=O (stereo unspecified),1.19% (active)
15,COc1ccc(C2CC(c3ccccc3)=NN2C(=O)CSc2nccc(=O)[nH]2)cc1 (stereo unspecified),101%
16,COc1cccc(CNCCc2c[nH]c3ccccc23)c1OCc1ccccc1F,1.43% (active)
17,CCOc1cc(N2CCOCC2)c(OCC)cc1NC(=O)COC(=O)[C@H](Cc1c[nH]c2ccccc12)NC(C)=O,93.5%
18,COc1ccc(CC(=O)Nc2ccc(-c3nnc(-c4ccc(C)cc4)o3)cc2)cc1,2.56% (active)
19,COc1ccc2nc(NC(=O)[C@@H]3CCCN3C(=O)c3cccs3)sc2c1,85.2%
20,CC(C)CC[n+]1ccn(C2=C([O-])c3ccccc3C(=O)/C2=N\S(=O)(=O)c2ccccc2)c1,3.35% (active)
21,COc1ccccc1-n1nnnc1S(=O)(=O)Cc1ccc(Cl)cc1,3.39% (active)
22,COc1cc(NS(=O)(=O)c2ccccc2)ccc1-n1nc(C)cc1C,94.5%
23,C/C(=N\NC(=O)c1ccc(CSc2nc(C)cc(C)n2)cc1)C1CCCCC1,93%
